Source: PubChem BioAssay (NCI)
“And” between values parts separate entries of the source, which are not always exact repeats. Equal values may be shown once. Compounds without any hit were thinned out: in the full panel of roughly 83,000, 20% have a hit.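 Results are percent growth after 48 hours of single-concentration exposure. 100 means growth as in untreated cells, lower positive values show inhibition; negative values down to -100 show cell death.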 The source made the active and inactive calls. The calls were made as follows: active = growth percent below 10; inactive = the rest.

Assays:
Assay in all cases: NCI-60 one-dose screen, 48 h (100 = growth as untreated, 0 = no growth, -100 = all killed)
[1] = test system: T-47D breast; details: 10 µM unless noted
[2] = test system: BT-549 breast; details: 10 µM unless noted
[3] = test system: MDA-MB-435 melanoma; details: 10 µM unless noted
[4] = test system: SW-620 colon; details: 10 µM unless noted
[5] = test system: MCF7 breast
[6] = test system: HCT-116 colon; details: 10 µM unless noted
[7] = test system: HCC-2998 colon; details: 10 µM unless noted
[8] = test system: KM12 colon; details: 10 µM unless noted

SMILES	growth [1]	growth [2]	growth [3]	growth [4]	growth ([5]; 10 µM unless noted)	growth [6]	growth [7]	growth ([5]; 10 µM)	growth ([5]; 100 µM)	growth [8]
CCN(C)c1ccccc1	105% (inactive)	84.2% (inactive)	104% (inactive)	110% (inactive)	90.7% (inactive)	106% (inactive)	107% (inactive)			
Nc1ccc2ccc(NS(=O)(=O)N3CCCCC3)cc2c1	46.8% (inactive)	29% (inactive)	-14.7% (active)	27.9% (inactive)	17.8% (inactive)	9.95% (active)	-3.22% (active)			
O=C(N=C1C(=O)C2(CCCCC2)C2(N=C(c3ccccc3)OC2=O)C12CCCCC2)c1ccccc1 (stereo not drawn)	35.7% (inactive)	86.9% (inactive)	89.1% (inactive)	71.5% (inactive)	51.3% (inactive)	39.5% (inactive)	59.2% (inactive)			
COc1cc2oc3cc(=O)cc4oc(-c5ccccc5)cc(c2c2c1CCC(c1ccccc1)O2)c43 (stereo not drawn)	55.8% (inactive)	78.8% (inactive)	69.2% (inactive)	100% (inactive)		59.7% (inactive)	60.7% (inactive)	30% (inactive)	19.2% (inactive) and 3.41% (active)	74.3% (inactive)
CC(O)CCNC(c1ccccc1)C(O)c1ccccc1 (stereo not drawn)	99.2% (inactive)	110% (inactive)	112% (inactive)	110% (inactive)	99.9% (inactive)	100% (inactive)	111% (inactive)			
CCN(CC)C(CC(=O)c1ccccc1)C(=O)c1ccccc1 (stereo not drawn)	77.8% (inactive)	102% (inactive)	99.2% (inactive)	-7.93% (active)	53.2% (inactive)	92% (inactive)	108% (inactive)			
Cc1c(O)nc(N)[nH]c1=O	114% (inactive)	116% (inactive)	103% (inactive)	102% (inactive)	99% (inactive)	103% (inactive)	92.8% (inactive)			
CCCCCCC(C)CC1=C(O)c2ccccc2C(=O)C1=O (stereo not drawn)	72.9% (inactive)	49% (inactive)	42.7% (inactive)	35.4% (inactive)	25.9% (inactive)	23.6% (inactive)	54.9% (inactive)			
CN1C2C=CC(=O)C1C1C(=O)N(c3ccccc3)C(=O)C12 (stereo not drawn)	68.5% (inactive)	52.9% (inactive)	80.5% (inactive)	37.3% (inactive)	44.5% (inactive)	35.9% (inactive)	113% (inactive)			
N#CC(=S)Nc1ccc(Cl)c(Cl)c1	13.2% (inactive)	-4.25% (active)	6.5% (active)	19.6% (inactive)		4.91% (active)	20.2% (inactive)	5.23% (active)	-23.4% (active) and -100% (active)	2.62% (active)
CCOC(=O)C1=C(C)NC(C)=C(C(=O)OCC)C1	90.1% (inactive) and 116% (inactive)	110% (inactive) and 93.7% (inactive)	95.4% (inactive) and 97.6% (inactive)	91.9% (inactive) and 96.9% (inactive)	102% (inactive) and 115% (inactive)	140% (inactive) and 87.3% (inactive)	114% (inactive) and 87.1% (inactive)			
Oc1ccc(O)c(-c2ccccc2)c1	47.1% (inactive)	55.3% (inactive)	81.8% (inactive)	78.7% (inactive)	39.5% (inactive)	47.1% (inactive)	65.6% (inactive)			
CC1(CO)CCCC1NCCNC1CCCC1(C)CO (stereo not drawn)	97.8% (inactive) and 106% (inactive)	98.7% (inactive) and 113% (inactive)	98.4% (inactive) and 102% (inactive)	104% (inactive) and 101% (inactive)	94% (inactive) and 95.3% (inactive)	88.6% (inactive) and 102% (inactive)	99.4% (inactive) and 118% (inactive)			
Oc1cccnc1CN1CCOCC1	93.1% (inactive)	118% (inactive) and 115% (inactive)	109% (inactive) and 99.3% (inactive)	109% (inactive) and 101% (inactive)	95.2% (inactive) and 90.7% (inactive)	104% (inactive) and 103% (inactive)	102% (inactive) and 99.6% (inactive)			112% (inactive) and 108% (inactive)
CN(C=O)c1ccccc1	86.7% (inactive)	93.1% (inactive)	102% (inactive)	104% (inactive)	87.4% (inactive)	89% (inactive)	101% (inactive)			110% (inactive)
OCCCc1ccccc1	112% (inactive)	101% (inactive)	108% (inactive)	107% (inactive)	101% (inactive)	99.5% (inactive)	108% (inactive)			
CC(=O)Nc1ccc(OC(C)=O)cc1	78.1% (inactive) and 103% (inactive)	11.9% (inactive) and 103% (inactive)	-29.5% (active) and 107% (inactive)	26% (inactive) and 94.2% (inactive)	91.8% (inactive)	-14.7% (active) and 104% (inactive)	-28.8% (active) and 112% (inactive)			2.42% (active) and 112% (inactive)
O=C(OCc1ccccc1)c1ccccc1	96% (inactive) and 87.9% (inactive)	109% (inactive) and 102% (inactive)	105% (inactive) and 112% (inactive)	110% (inactive) and 105% (inactive)	107% (inactive) and 94.3% (inactive)	108% (inactive) and 93.7% (inactive)	102% (inactive) and 93.9% (inactive)			104% (inactive) and 102% (inactive)
O=C(O)c1cc(=O)[nH]c(=O)[nH]1	101% (inactive) and 105% (inactive)	97.2% (inactive)	96.7% (inactive) and 113% (inactive)	111% (inactive) and 103% (inactive)	98.7% (inactive)	107% (inactive)	99.3% (inactive)			106% (inactive) and 99.6% (inactive)
N#Cc1c[nH]n2ccnc12	92.3% (inactive)	98.3% (inactive)	114% (inactive)	119% (inactive)	102% (inactive)	95.2% (inactive)	113% (inactive)			109% (inactive)
CC(=O)Oc1ccc(C(c2ccc(OC(C)=O)cc2)c2ccccn2)cc1	-15.1% (active) and -18.5% (active)	-16.4% (active)	110% (inactive) and 103% (inactive)	104% (inactive) and 83.9% (inactive)	20.6% (inactive) and 34.8% (inactive)	88.6% (inactive) and 96% (inactive)	70.5% (inactive)			80% (inactive) and 85% (inactive)
O=C1c2ccccc2C(c2ccccc2)C1c1ccccc1 (stereo not drawn)	82.9% (inactive)	131% (inactive)	95.9% (inactive)	90.1% (inactive)	69.3% (inactive)	79.3% (inactive)	95.4% (inactive)			95.1% (inactive)
O=[N+]([O-])c1cccc(N=Cc2ccccc2)c1	103% (inactive)	101% (inactive)	109% (inactive)	117% (inactive)	102% (inactive)	103% (inactive)	103% (inactive)			
CC(=O)Nc1ccc2oc(=O)ccc2c1	85.3% (inactive)	89.8% (inactive)	105% (inactive)	107% (inactive)	110% (inactive)	86.5% (inactive)	110% (inactive)			100% (inactive)
CC(CN(C)C)CN1c2ccccc2Sc2ccccc21 (stereo not drawn)	79.4% (inactive) and 88.3% (inactive)	79% (inactive) and 91.8% (inactive) and 80.2% (inactive)	76.3% (inactive) and 85% (inactive) and 75.7% (inactive)	86.9% (inactive) and 83.8% (inactive) and 88.8% (inactive)	88.2% (inactive) and 94.2% (inactive) and 82.2% (inactive)	59.3% (inactive) and 63.9% (inactive) and 94.9% (inactive)	78.4% (inactive) and 97.8% (inactive) and 83.4% (inactive)			95.4% (inactive) and 104% (inactive) and 89.5% (inactive)
CCOC(=O)C(N)Cc1cc(I)c(O)c(I)c1 (stereo not drawn)	105% (inactive) and 111% (inactive)	109% (inactive) and 98.5% (inactive)	105% (inactive) and 114% (inactive)	104% (inactive)	107% (inactive) and 103% (inactive)	110% (inactive) and 95.3% (inactive)	104% (inactive) and 96.6% (inactive)			107% (inactive)
O=P(O)(O)OC1C(OP(=O)(O)O)C(OP(=O)(O)O)C(OP(=O)(O)O)C(OP(=O)(O)O)C1OP(=O)(O)O.[Cu+2] (stereo not drawn)	101% (inactive)	126% (inactive)	101% (inactive)	95.6% (inactive)	86.8% (inactive)	96.6% (inactive)	96.3% (inactive)			100% (inactive)
COc1ccc(-n2[nH]c3c(cnc4ccccc43)c2=O)cc1	88.3% (inactive)	90% (inactive) and 95.4% (inactive)	94.7% (inactive) and 97.3% (inactive)	106% (inactive) and 103% (inactive)	98.8% (inactive) and 93.1% (inactive)	90.5% (inactive) and 95.1% (inactive)	69.2% (inactive) and 107% (inactive)			99.1% (inactive) and 97.7% (inactive)
